Screens deposited in PubChem BioAssay by National Center for Advancing Translational Sciences (NCATS).
Hits are enriched below; roughly 19% of the tested compounds scored in any of these assays.
IL1B secr inh – qHTS for Inhibitors of Inflammasome Signaling: IL-1-beta AlphaLISA Primary Screen; hit rate 4.7% among 360,000; activity change, % at 57.5 µM; THP-1 LPS/ATP IL-1B secretion, AlphaLISA, 16 h; active compounds read low; AID 743279, 2014; in the data active = activity change below about -50%; inconclusive = mostly about -30% to -49%
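Secreted IL-1B measured by AlphaLISA bead assay after 16 h compound exposure of THP-1 cells; compounds (final up to 57.5 uM) added 1 h before LPS (250 ng/mL) and ATP (1.25 mM) stimulation; lower signal means less secretion.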
ELG1 repair inh – qHTS screen for small molecules that inhibit ELG1-dependent DNA repair in human embryonic kidney (HEK293T) cells expressing luciferase-tagged ELG1; Potency, µM (doses to about 46.1 µM), for the others: at the highest dose activity change, negative = inhibition, most hits filed as inhibitors; AID 504467, 2011; HEK293T ELG1-luciferase reporter, luminescence, 16 h; DNA damage induced by 5-fluorouridine; hit rate 2.3% among 330,000; also: potency is read from the fitted curve at half-maximal effect; nearly all actives have a fitted effect of over 55% in size
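5-Fluorouridine DNA damage + compound/DMSO, 2,000 cells/well, 16 h, 37 °C/5% CO2. ONE-Glo, 30 min RT, luminescence. Readout = decrease in reporter signal.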
HT1080 IDH1KD tx – qHTS for induction of synthetic lethality in tumor cells producing 2HG: qHTS for the HT-1080-IDH1KD cell line; Potency, µM (top dose mostly 46.1 µM), without a hit: at the top dose activity, negative = toxicity, hits mostly cytotoxic; hit rate 2% among 360,000; HT-1080 IDH1 knockdown viability, ATP luminescence, 48 h; AID 686971, 2013;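 also: potency is read from the fitted curve at half-maximal effect; 0% = DMSO wells and -100% = cell-free medium wells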
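Using the IDH1-knockdown HT-1080 line run in the same batch and compound series as the NT line, viability after 48 h at 37 °C was determined by CellTiter-Glo luminescence and expressed as % activity.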
HT1080-NT tox – qHTS for induction of synthetic lethality in tumor cells producing 2HG: qHTS for the HT-1080-NT fibrosarcoma cell line. Potency, µM (doses to about 46.1 µM), for inactives: top-dose activity, negative = less viability, actives largely listed as cytotoxic. AID 686970, 2013. HT-1080-NT fibrosarcoma viability, CellTiter-Glo ATP luminescence, 48 h. hit rate 1.6% among 360,000;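 also: NT is the 2HG producing partner of a matched IDH1 knockdown line; potency is read from the fitted curve at half-maximal effect; 0% = DMSO-treated cells and -100% = media-only wells without cells; nearly all actives have a fitted effect of over 55% in size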
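Toxicity toward the 2HG-producing NT line was scored as %Activity, normalised to DMSO and no-cell wells, from CellTiter-Glo luminescence after 48 hours' treatment.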
TDP1 cell CPT – qHTS for Inhibitors of human tyrosyl-DNA phosphodiesterase 1 (TDP1): qHTS in cells in presence of CPT | Potency, µM (top dose mostly 46.2 µM), without a hit: top-dose activity change, negative = growth inhibition, hits mostly inhibitors | chicken DT40 Tdp1-/-;hTDP1 cells + 20 nM CPT, ATP luminescence, 48 h | AID 686979, 2013 | hit rate 12% among 420,000; also: potency is read from the fitted curve at half-maximal effect; nearly all actives have a fitted effect of over 55% in size
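Chicken DT40 Tdp1-/- cells complemented with human TDP1, 400 cells/well, exposed to compounds plus 20 nM camptothecin for at least 48 h at 37 C; viability read as ATP content by CellTiter-Glo luminescence.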
TDP1 cell noCPT – qHTS for Inhibitors of human tyrosyl-DNA phosphodiesterase 1 (TDP1): qHTS in cells in absence of CPT; DT40 Tdp1-/- hTDP1 cells, no CPT, ATP luminescence, 48 h; Potency, µM (highest dose often 46.2 µM), inactives show at the top dose activity change, negative = growth inhibition, most hits filed as inhibitors; hit rate 15% among 420,000; also: potency is read from the fitted curve at half-maximal effect; nearly all actives have a fitted effect of over 55% in size
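Growth kinetics read by CellTiter-Glo luminescence after ≥48 hr at 37 °C. Cells: DT40 Tdp1-/- stably carrying human TDP1, 400 per well, compound exposure in the absence of CPT (DMSO vehicle).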
Starred values were filed as active, the others as inactive; ? = inconclusive; / = no result given; [ ] = dose if it differs, or a comment. Unless noted, calls follow the shape of the dose curve; as a rule, active = well fitted curve in the direction sought with a large enough effect; inconclusive = small, poorly fitted or top-dose-only effect, or another doubt; inactive = no such curve, though single readings can be large; an effect the other way counts as inactive or inconclusive. Unless noted, % is scaled to controls: 0 for no effect and ±100 for the full control effect.

SMILES | IL1B secr inh | ELG1 repair inh | HT1080 IDH1KD tx | HT1080-NT tox | TDP1 cell CPT | TDP1 cell noCPT
COc1cccc(NC(=O)CN(C)C(=O)CCNC(=O)c2ccccc2OC)c1 | 10.4 | / | 24.3% | 15.3% | -7.9% | -22.7%
Cc1cc(C)c(/C=C/c2onc(C)c2S(=O)(=O)N2CCC(C(=O)NCC(C)c3ccccc3)CC2)c(C)c1 (stereo not given) | / | / | / | / | 23.1µM* | 14.6µM*
Cc1ccnc(NC(=O)C2CCN(S(=O)(=O)c3ccc4c(c3)CC(C)N4C(=O)C3CCC3)CC2)c1 (stereo not given) | -69.1* | 9.2µM* | ? | -21.2% | ? | ?
COC(=O)[C@H](Cc1ccccc1)NC(=O)/C=C/[C@H]1O[C@@H](n2ccc(=O)[nH]c2=O)[C@H](O)[C@@H]1O | 26.9 | / | 24.2% | 26.6% | 2.7% | 35.4%
COc1cccc(NC(=O)Cn2cc(S(=O)(=O)Cc3ccccc3F)c3ccccc32)c1 | / | / | / | / | 16.4µM* | 18.4µM*
Cc1ccc(C(=O)NCC(=O)NC2CCC(C)CC2)s1 (stereo not given) | 5.5 | ? | 14.1% | 0.2%[9.24 µM] | 1.1% | 5.9%
CCN(CC)C(=O)C1=C(C)N(Cc2ccccc2)C(=O)C(CC(=O)NCCCCc2ccccc2)C1 (stereo not given) | -8.8 | / | 6.8% | 6.3% | 23.1µM* | 25.9µM*
CCN(c1ccccc1)S(=O)(=O)c1ccc(C(=O)Nc2nnc(CSC)o2)cc1 | 69.0 | ? | ? | -16.5% | ? | 9.2µM*
CC1CC(OC(=O)C2CCN(S(=O)(=O)c3ccc(F)cc3)CC2)C(=O)O1 (stereo not given) | 21.3 | 9.2% | 2.8% | 2.2% | 8.7% | -26.5%
COc1ccccc1NC(=O)Cc1nnc(SCC(=O)NC2CCCCC2)n1C | 25.6 | ? | -0.6% | -0.8% | 4.6% | 10.6%
CCN1CCc2c(sc(NC(=O)c3ccc(S(=O)(=O)N(C)c4ccccc4)cc3)c2C(=O)NC)C1 | 0.0 | ? | -24.0% | -21.3% | 16.4µM* | 20.6µM*
Cc1ccc(SCC(=O)OCC(=O)NCCc2ccc(S(N)(=O)=O)cc2)c(C)c1 | 12.7 | 4.8% | 11.4% | 13.2% | 8.8% | -7.1%
CC(=O)N1c2ccccc2CC1C(=O)NCc1cccc(Cl)c1 (stereo not given) | / | / | / | / | ? | -29.5%
COC(=O)[C@]1(Sc2ccccc2)CC(=O)N[C@@H]1c1ccccc1 | 9.0 | / | 1.1% | 0.3% | -11.9% | ?
COc1ccccc1NC(=O)COc1cccc2c1CCNC2=O | -1.6 | 22.4% | -9.8% | -16.4% | 10.3µM* | 6.51µM*
CCCN1Cc2cccc(C(=O)N3CCN(c4cc(Cl)ccc4C)CC3)c2C1=O | ? | 20.6µM* | -4.0% | -6.8% | ? | 13µM*
Cc1cc2c(=O)[nH]c(N)nc2[nH]1 | -13.3 | / | -3.0% | 2.5% | -1.0% | 4.0%
CN1CCN(c2cc(-c3ccccc3)nc3cc(-c4ccc(F)cc4)nn23)CC1 | -96.0* | 23.1µM* | -1.4% | -7.9% | 4.11µM* | 5.8µM*
Cc1ccccc1OCCC(=O)Nc1ccc(Cl)cc1F | -10.3 | -4.1% | -1.0% | -2.5% | -17.7% | -15.6%
COc1ccc(/C=N/Nc2nc3ccccc3[nH]2)c(OC)c1OC | -1.8 | ? | ? | 0.1% | ? | ?
COc1ccc(C2=NNC(=Nc3cc(S(=O)(=O)N(C)C)ccc3C)SC2)c(OC)c1 | -54.3* | 14.6µM* | ? | ? | ? | 16.4µM*
